# Results reported in PubChem BioAssay AID1159580 (chemical genetic matrix, 2015).
# Several values for one entry are separate records, joined by “and”; a condition that tells them apart may be missing. Equal entries are not always repeated. Hit rate of the full screen: of about 5,500 compounds, about 2,000 (36%) were called active. About 18% were inconclusive and are not listed. This is one part of the list. Values without a mark were called inactive. Rule as the data show it: active = normalized growth mostly below about 0.91 (no sharp cut-off); inconclusive = no clear call, values can overlap the other calls; inactive = mostly above about 0.92.
# Test: chemical genetic growth profiling, strain panel (AID 1159580);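 also: tested at 20 µM; growth read once vehicle control cultures reached saturation at 30 °C; 1 = growth at the plate median or of vehicle wells; lower values mean less growth of the strain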
# Conditions: S. cerevisiae deletion strains, growth OD
compound,measurement,setting,value
COc1ccc2cc(CCC(C)=O)ccc2c1,normalized growth,"locus YAL013W, strain DEP1, hits give low values",0.952
same,normalized growth,"locus YAL021C, strain ccr4, hits give low values",0.986
same,normalized growth,"locus YAL026C, strain drs2, hits give low values",0.996
same,normalized growth,"locus YAL030W, strain snc1, hits give low values",0.992
same,normalized growth,"locus YBL061C, strain skt5, hits give low values",0.981
same,normalized growth,"locus YBR009C, strain hhf1, hits give low values",0.989
same,normalized growth,"locus YBR021W, strain FUR4, hits give low values",0.947
same,normalized growth,"locus YBR023C, strain chs3, hits give low values",0.977
same,normalized growth,"locus YBR171W, strain sec66, hits give low values",0.985
same,normalized growth,"locus YBR229C, strain ROT2, hits give low values",0.919
same,normalized growth,"locus YBR231C, strain swc5, hits give low values",0.996
same,normalized growth,"locus YBR279W, strain paf1, hits give low values",0.993
same,normalized growth,"locus YCL011C, strain gbp2, hits give low values",0.983
same,normalized growth,"locus YCL016C, strain dcc1, hits give low values",0.997
same,normalized growth,"locus YCL029C, strain bik1, hits give low values",0.939
same,normalized growth,"locus YCL061C, strain MRC1, hits give low values",1
same,normalized growth,"locus YCL069W, strain vba3, hits give low values",0.993
same,normalized growth,"locus YCR088W, strain abp1, hits give low values",0.989
same,normalized growth,"locus YDL005C, strain med2, hits give low values",1.02
same,normalized growth,"locus YDL035C, strain GPR1, hits give low values",0.93
same,normalized growth,"locus YDL040C, strain nat1, hits give low values",0.997
same,normalized growth,"locus YDL074C, strain BRE1, hits give low values",0.935
same,normalized growth,"locus YDL101C, strain DUN1, hits give low values",0.955
same,normalized growth,"locus YDL134C, strain PPH21, hits give low values",0.967
same,normalized growth,"locus YDL185W, strain tfp1, hits give low values",0.945
same,normalized growth,"locus YDL192W, strain arf1, hits give low values",0.91 (active)
same,normalized growth,"locus YDR001C, strain nth1, hits give low values",0.994
same,normalized growth,"locus YDR069C, strain doa4, hits give low values",1.01
same,normalized growth,"locus YDR101C, strain arx1, hits give low values",0.931
same,normalized growth,"locus YDR137W, strain rgp1, hits give low values",1.1
same,normalized growth,"locus YDR150W, strain NUM1, hits give low values",0.939
same,normalized growth,"locus YDR159W, strain sac3, hits give low values",1.03
same,normalized growth,"locus YDR162C, strain NBP2, hits give low values",0.943
same,normalized growth,"locus YDR195W, strain ref2",1.08
same,normalized growth,"locus YDR297W, strain sur2, hits give low values",0.99
same,normalized growth,"locus YDR318W, strain mcm21, hits give low values",0.93
same,normalized growth,"locus YDR334W, strain swr1, hits give low values",1.01
same,normalized growth,"locus YDR335W, strain msn5, hits give low values",0.999
same,normalized growth,"locus YDR388W, hits give low values",0.942
same,normalized growth,"locus YDR392W, strain spt3, hits give low values",0.967
same,normalized growth,"locus YDR502C, strain sam2, hits give low values",0.908 (active)
same,normalized growth,"locus YEL003W, strain gim4, hits give low values",0.991
same,normalized growth,"locus YEL037C, strain rad23, hits give low values",0.991
same,normalized growth,"locus YEL061C, strain CIN8 (second series), hits give low values",1
same,normalized growth,"locus YEL061C, strain CIN8, hits give low values",0.946
same,normalized growth,"locus YER015W, strain faa2, hits give low values",1
same,normalized growth,"locus YER016W, strain bim1, hits give low values",0.99
same,normalized growth,"locus YER110C, hits give low values",0.901
same,normalized growth,"locus YER111C, strain swi4, hits give low values",1
same,normalized growth,"locus YER155C, strain BEM2 (second series), hits give low values",0.843 (active)
same,normalized growth,"locus YER155C, strain BEM2, hits give low values",0.965
same,normalized growth,"locus YER167W, strain BCK2, hits give low values",0.92
same,normalized growth,"locus YFR010W, strain ubp6, hits give low values",1.01
same,normalized growth,"locus YGL078C, strain dbp3, hits give low values",0.921 (active)
same,normalized growth,"locus YGL086W, strain mad1, hits give low values",0.942
same,normalized growth,"locus YGL167C, strain pmr1, hits give low values",0.99
same,normalized growth,"locus YGL173C, strain kem1, hits give low values",0.987
same,normalized growth,"locus YGL227W, strain vid30, hits give low values",0.999
same,normalized growth,"locus YGL240W, strain doc1, hits give low values",0.929
same,normalized growth,"locus YGL248W, strain PDE1, hits give low values",0.959
same,normalized growth,"locus YGL253W, strain hxk2, hits give low values",0.992
same,normalized growth,"locus YGR078C, strain PAC10, hits give low values",0.938
same,normalized growth,"locus YGR135W, strain pre9, hits give low values",0.881 (active)
same,normalized growth,"locus YGR229C, strain SMI1, hits give low values",0.919
same,normalized growth,"locus YGR252W, strain gcn5, hits give low values",0.763 (active)
same,normalized growth,"locus YHR013C, strain ard1, hits give low values",1.02
same,normalized growth,"locus YHR027C, strain rpn1, hits give low values",0.991
same,normalized growth,"locus YHR030C, strain SLT2, hits give low values",0.958 and 0.924
same,normalized growth,"locus YHR079C, strain IRE1 (second series), hits give low values",0.939
same,normalized growth,"locus YHR079C, strain IRE1, hits give low values",0.956
same,normalized growth,"locus YHR094C, strain hxt1, hits give low values",0.96
same,normalized growth,"locus YHR129C, strain ARP1, hits give low values",0.971
same,normalized growth,"locus YHR142W, strain chs7, hits give low values",0.976
same,normalized growth,"locus YHR200W, strain rpn10, hits give low values",0.933
same,normalized growth,"locus YIL066C, strain RNR3, hits give low values",0.929
same,normalized growth,"locus YIL073C, strain SPO22, hits give low values",0.92
same,normalized growth,"locus YIL125W, strain kgd1, hits give low values",0.942
same,normalized growth,"locus YIR030C, strain dcg1, hits give low values",0.929
same,normalized growth,"locus YJL092W, strain hpr5, hits give low values",0.992
same,normalized growth,"locus YJL095W, strain BCK1 (second series), hits give low values",0.99
same,normalized growth,"locus YJL095W, strain BCK1, hits give low values",0.922 and 0.939
same,normalized growth,"locus YJL115W, strain asf1, hits give low values",1.01
same,normalized growth,"locus YJL129C, strain trk1, hits give low values",0.97
same,normalized growth,"locus YJL134W, strain LCB3, hits give low values",0.958
same,normalized growth,"locus YJL154C, strain vps35, hits give low values",0.992
same,normalized growth,"locus YJL164C, strain tpk1, hits give low values",0.992
same,normalized growth,"locus YJL166W, strain qcr8, hits give low values",0.989
same,normalized growth,"locus YJL168C, strain set2, hits give low values",0.957
same,normalized growth,"locus YJL187C, strain SWE1 (second series), hits give low values",0.959
same,normalized growth,"locus YJL187C, strain SWE1, hits give low values",0.992
same,normalized growth,"locus YJR043C, strain POL32, hits give low values",0.917
same,normalized growth,"locus YJR066W, strain TOR1, hits give low values",0.926
